The record followed here is article PMC8384837, “Expanding the binding specificity for RNA recognition by a PUF domain”.

Where a chain is given by its changes, count along the chain named.

What all share (experiment): yeast three-hybrid, YBZ-1, SC-Leu-His + 0.5 mM 3-AT, 4 days
What all share (details): tags: N-Gal4 AD-HA kept; label: inside an RPR1-promoter hybrid RNA with tandem MS2 sites; ssRNA

For experiment [1], the target named is PUM1 PUF domain R3-EWL (Homo sapiens, UniProt Q14671 828-1176, C935E;R936W;Q939L). A digest of the protocol:
(§1)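 The interaction score is the log change in variant frequency from input to selection. Scores were computed in log2 with a pseudocount of 1 for absent variants, using Illumina sequencing of PCR-amplified repeat regions. The input came from four days on SC-Leu and the selection from four days on SC-Leu-His + 0.5 mM 3-AT. The cells were strain YBZ-1 (LexA–MS2 coat fusion, HIS3 reporter) co-expressing Pumilio-1 PUF domain libraries and matching RNA elements from a centromeric plasmid.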

Experiment [2] has as its target T1, PUM1 PUF domain R6-TFK (Homo sapiens, UniProt Q14671 828-1176, N1043T;Y1044F;Q1047K).
T1 sequence: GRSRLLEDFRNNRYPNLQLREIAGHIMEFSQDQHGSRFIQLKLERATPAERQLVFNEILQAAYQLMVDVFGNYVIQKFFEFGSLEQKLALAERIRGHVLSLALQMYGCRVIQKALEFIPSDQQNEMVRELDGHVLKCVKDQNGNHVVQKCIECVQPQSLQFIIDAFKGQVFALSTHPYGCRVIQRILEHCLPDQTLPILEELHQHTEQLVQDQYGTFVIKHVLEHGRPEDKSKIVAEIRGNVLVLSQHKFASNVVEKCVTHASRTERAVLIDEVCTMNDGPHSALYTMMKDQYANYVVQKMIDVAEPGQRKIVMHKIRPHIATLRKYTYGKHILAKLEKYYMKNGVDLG
An outline of the steps: as §1

The target of experiment [3] is T2, PUM1 PUF domain R6-HFF (Homo sapiens, UniProt Q14671 828-1176, N1043H;Y1044F;Q1047F).
T2 sequence: T1 sequence with T216H, K220F
A digest of the protocol:
as §1

In experiment [4] the target is PUM1 PUF domain R4-VLY (Homo sapiens, UniProt Q14671 828-1176, N971V;H972L;Q975Y). A digest of the protocol: as §1
Experiment [5] addresses T3, PUM1 PUF domain R6-AWE (Homo sapiens, UniProt Q14671 828-1176, N1043A;Y1044W;Q1047E).
T3 sequence: T1 sequence with T216A, F217W, K220E
An outline of the steps: as §1

In experiment [6] the target is PUM1 PUF domain R2-IWE (Homo sapiens, UniProt Q14671 828-1176, N899I;Y900W;Q903E). An outline of the steps:
as §1

The target of experiment [7] is PUM1 PUF domain R1-NLV (Homo sapiens, UniProt Q14671 828-1176, S863N;R864L;Q867V). An outline of the steps: as §1
For experiment [8], the target named is PUM1 PUF domain R8-YYF (Homo sapiens, UniProt Q14671 828-1176, N1122Y;Q1126F). A digest of the protocol: as §1
For experiment [9], the target named is PUM1 PUF domain R1-HFK (Homo sapiens, UniProt Q14671 828-1176, S863H;R864F;Q867K). An outline of the steps: as §1

In the case of “GGCUAGAACUAGUGGAUCCCCCGGCGCCCGGCGGCUCGAGCCCGGGUAAGUGUAAUUAGUCUGCAUGCCGCCGGGCGCCAUGCCUGCAGGUCGACUCUAGAAAACAUG”, the binding signal in experiment [1] is 4.51 log2 enrichment (interaction score).

Turning to “GGCUAGAACUAGUGGAUCCCCCGGCGCCCGGCGGCUCGAGCCCGGGUAAGUGUAAAUAGUCUGCAUGCCGCCGGGCGCCAUGCCUGCAGGUCGACUCUAGAAAACAUG”, the binding signal was 5.03 log2 enrichment (interaction score) in experiment [1], 7.02 log2 enrichment (interaction score) in experiment [2], 4.43 log2 enrichment (interaction score) in [3] and 4.53 log2 enrichment (interaction score) in experiment [4]. Turning to “GGCUAGAACUAGUGGAUCCCCCGGCGCCCGGCGGCUCGAGCCCGGGUAAGUGGAAAUAGUCUGCAUGCCGCCGGGCGCCAUGCCUGCAGGUCGACUCUAGAAAACAUG”, the binding signal in experiment [5] is 4.11 log2 enrichment (interaction score).

For “GGCUAGAACUAGUGGAUCCCCCGGCGCCCGGCGGCUCGAGCCCGGGUAAGUGAAAAUAGUCUGCAUGCCGCCGGGCGCCAUGCCUGCAGGUCGACUCUAGAAAACAUG”, the values for the binding signal in experiment [5] and in [2] were 7.15 log2 enrichment (interaction score) and 2.81 log2 enrichment (interaction score), respectively. For “GGCUAGAACUAGUGGAUCCCCCGGCGCCCGGCGGCUCGAGCCCGGGUAAGUGUAAAAAGUCUGCAUGCCGCCGGGCGCCAUGCCUGCAGGUCGACUCUAGAAAACAUG”, the binding signal in experiment [6] is 4.65 log2 enrichment (interaction score). With “GGCUAGAACUAGUGGAUCCCCCGGCGCCCGGCGGCUCGAGCCCGGGUAAGUGUAAAUUGUCUGCAUGCCGCCGGGCGCCAUGCCUGCAGGUCGACUCUAGAAAACAUG”, the binding signal in experiment [7] is 2.72 log2 enrichment (interaction score). For “GGCUAGAACUAGUGGAUCCCCCGGCGCCCGGCGGCUCGAGCCCGGGUAAGCGUAAAUAGUCUGCAUGCCGCCGGGCGCCAUGCCUGCAGGUCGACUCUAGAAAACAUG”, the binding signal in experiment [8] was 5.85 log2 enrichment (interaction score). “GGCUAGAACUAGUGGAUCCCCCGGCGCCCGGCGGCUCGAGCCCGGGUAAGUGUAAAUCGUCUGCAUGCCGCCGGGCGCCAUGCCUGCAGGUCGACUCUAGAAAACAUG”: the binding signal in experiment [9] is 2.71 log2 enrichment (interaction score).
